Only some compounds are listed: those with a hit (about 5.7% of all), similar ones and a draw of the others.
hgDAF12 agonist – agonists of H. glycines DAF-12 nuclear receptor | activation, % at 6.8 µM | HEK293 GAL4-hgDAF12 UAS-luciferase reporter, agonist luminescence; normalized to butyrate control | actives 1.8% (n = 370,000);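 active = activation above a cutoff set at the mean of all screened compounds plus 3 SD, cut at about 10% in these data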;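 note: 0% = DMSO wells and 100% = sodium butyrate wells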
DAX1 inh-1 – NR0B1 (DAX1) inhibition; P51843; HEK293 Gal4-DAX1 luciferase reporter, luminescence; inhibition, % at 6.75 µM; actives 0.99% (n = 340,000);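 active = inhibition above the mean over all tested compounds plus 3 SD, cut at about 4.2% in these data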;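 note: 0% = DAX1-transfected cells with DMSO and 100% = empty-vector control cells with DMSO; inhibition shows as a rise in luminescence from relieved DAX1 repression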
Target sequence (P51843 207-470 limits assumed): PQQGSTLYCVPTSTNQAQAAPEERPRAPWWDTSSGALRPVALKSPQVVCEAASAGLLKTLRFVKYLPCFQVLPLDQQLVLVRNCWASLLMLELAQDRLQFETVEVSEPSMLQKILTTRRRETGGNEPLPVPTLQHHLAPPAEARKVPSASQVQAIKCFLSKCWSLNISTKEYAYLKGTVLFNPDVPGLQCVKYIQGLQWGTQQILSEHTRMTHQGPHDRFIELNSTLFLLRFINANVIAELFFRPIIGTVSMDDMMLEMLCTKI
AHR act – activates the human aryl hydrocarbon receptor; P35869; AHR-responsive luciferase reporter cells, luminescence; activation, % at 5 µM; actives 2.5% (n = 320,000); AID 2796; in the data active = activation above about 47%;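 note: 0% = vehicle wells and 100% = reference agonist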
hcDAF-12 act – activators of H. contortus DAF-12 nuclear receptor; HEK293 hcDAF-12 lit1-tk-luc reporter, luminescence; 0% DMSO, 100% Δ7-dafachronic acid; actives 1.4% (n = 370,000); activation, % at 6.8 µM; AID 652067;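 active = activation above the mean of all tested compounds plus 3 SD, cut at about 5.5% in these data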;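 note: 100% = response to 3 µM Δ7-dafachronic acid high control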
DAX1 inh-2 – inhibitors of DAX1 repression of SF-1 activated StAR promoter. actives 1.1% (n = 370,000). HEK293T StAR-luciferase reporter, SF-1/DAX-1 repression relief. inhibition, % at 6.8 µM;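 active = inhibition above the mean over all tested compounds plus 3 SD, cut at about 3.6% in these data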;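 note: 0% = DAX-1 cells with DMSO and 100% = cells lacking DAX-1 with DMSO; higher inhibition means more luminescence from relief of DAX-1 repression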
ssDAF-12 act – activates DAF-12 receptor from parasite S. stercoralis; activation, % at 6.8 µM; HEK293 ssDAF-12/GRIP1 lit1-tk-luc reporter, luminescence; % of 3 µM dafachronic acid response; actives 1% (n = 370,000);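 active = activation above the mean over all tested compounds plus 3 SD, cut at about 0.9% in these data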;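 note: 0% = DMSO-only wells and 100% = 3 µM delta7-dafachronic acid wells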
AHR act confirm – confirmation of human aryl hydrocarbon receptor activators; shares compounds with AHR act; human cells, AHR-responsive luciferase reporter, luminescence; activation, % at 9 µM; actives 87% (n = 2,300); in the data active = activation above about 49%;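 note: HepG2 hepatoma cells carrying a DRE-driven firefly luciferase reporter; 0% = vehicle wells and 100% = reference agonist wells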
PXR act counter – activates human PXR in AHR activator counter-screen | cell-based PXR reporter, luciferase luminescence | shares compounds with AHR act | actives 88% (n = 2,300) | activation, % at 11.6 µM | AID 434939; in the data active = activation above about 11%;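 note: human hepatoma DPX-2 cells expressing full-length human PXR; 0% = DMSO and 100% = reference agonist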
Target sequence (O75469 whole entry, looked up): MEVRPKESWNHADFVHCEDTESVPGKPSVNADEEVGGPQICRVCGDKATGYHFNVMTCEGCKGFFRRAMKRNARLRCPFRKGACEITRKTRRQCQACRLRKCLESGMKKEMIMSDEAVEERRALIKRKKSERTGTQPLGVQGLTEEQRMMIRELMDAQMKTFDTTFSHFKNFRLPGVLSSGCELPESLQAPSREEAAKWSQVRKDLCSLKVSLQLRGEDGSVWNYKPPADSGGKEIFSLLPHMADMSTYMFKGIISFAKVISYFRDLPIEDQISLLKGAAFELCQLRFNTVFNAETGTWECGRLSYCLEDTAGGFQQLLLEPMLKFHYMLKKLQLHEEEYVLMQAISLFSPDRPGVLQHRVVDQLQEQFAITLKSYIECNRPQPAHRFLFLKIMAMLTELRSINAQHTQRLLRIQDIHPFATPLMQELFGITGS
Starred values were filed as active, the others as inactive; nt = no result shown.

SMILES	hgDAF12 agonist	DAX1 inh-1	AHR act	hcDAF-12 act	DAX1 inh-2	ssDAF-12 act	AHR act confirm	PXR act counter
Cc1cccc2c1ncc1c(=O)n(-c3ccccc3)[nH]c12	8.2	1.6	135.5*	2.7	2.4	0.2	128.5*	32.5*
C=CCn1c(O)c(N=NC(=O)CNC(=O)c2ccncc2)c2ccccc21	-3.8	0.2	99.5*	-1.2	-0.1	0.3	70.5*	42.6*
CCN1CCSc2ccc(C(=O)NCc3cc(Br)ccc3OC)cc21	-2.0	-0.5	15.4	-1.7	0.2	-1.0	nt	nt
O=C(Nc1cccc(Cl)c1)N1CCc2ccccc2C1	10.2	1.8	114.0*	1.0	1.1	-0.1	118.1*	29.8*
O=S(=O)(Nc1ccc(-c2nc3cccnc3s2)cc1)c1cccs1	5.1	3.2	94.6*	2.0	2.1	0.8	98.1*	29.4*
CCn1ncc(-c2cc(C(=O)O)no2)c1C	2.2	nt	80.4*	2.0	-0.4	0.0	5.9	3.4
O=C(NCc1ccccc1)c1cc(C2COCCN2C(=O)CCc2ccccc2)on1 (stereo not drawn)	0.3	nt	nt	-1.1	-1.0	-1.2	nt	nt
Cc1noc(C(=O)Nc2ccc(Cl)cc2)c1Cl	nt	nt	0.7	nt	nt	nt	nt	nt
Cc1nc2nc(-c3cccnc3)nn2c(C)c1Cl	3.3	1.0	97.8*	0.6	0.9	-0.3	111.9*	29.4*
CC(C)C(=O)Nc1nnc(NC(=S)Nc2ccccc2)s1	10.3	1.2	103.6*	1.8	1.1	-1.1	61.2*	20.9*
C/C(=N\NC(=O)c1cccc(C)c1)c1cccc(NC(=O)c2ccco2)c1	8.4	2.3	1.7	0.8	-0.1	-0.8	nt	nt
CC(C)c1ccc(NC(=O)N2CCc3ccccc3C2)cc1	8.3	-0.5	114.0*	5.8*	1.7	-0.8	96.2*	92.7*
COc1ccccc1NC(=O)c1sc2nc(-c3ccco3)ccc2c1N	nt	-0.3	105.5*	nt	nt	nt	94.5*	20.5*
O=c1cc(-c2ccco2)oc2c1ccc1ccccc12	2.4	-0.6	79.3*	-1.1	0.4	-1.1	60.9*	24.6*
COCC(C)n1c(C)cc(C(=O)CSc2nnc(N)s2)c1C (stereo not drawn)	7.5	1.0	2.1	0.8	0.0	-0.7	nt	nt
O=C(Cc1ccccc1)Nc1nc2ccccc2s1	5.8	0.6	25.3	1.1	0.5	-0.5	nt	nt
COc1ccc(-c2[nH]ncc2/C=N\NS(=O)(=O)c2ccc(Cl)cc2)cc1	nt	0.5	32.6	nt	nt	nt	nt	nt
Cn1c(Nc2ccc(F)cc2)nc2ccccc21	0.5	0.3	-0.6	-0.9	-0.5	-0.2	nt	nt
Cc1c(CN(C)C(=O)/C=C/c2ccc([N+](=O)[O-])cc2)cnn1C	-0.4	1.0	2.9	-2.2	-0.4	-0.5	nt	nt
COc1ccc(NC(=O)Nc2cccc(OC)c2)cc1	7.3	0.4	2.4	1.7	1.8	-0.8	nt	nt
O=C1c2ccccc2-c2nc3ccccc3nc21	7.3	1.8	114.8*	4.0	2.3	-0.2	148.9*	nt
O=C1NC(c2cccs2)Nc2sc3c(c21)CCCC3 (stereo not drawn)	9.2	1.6	92.7*	5.2	0.7	0.7	128.1*	36.9*
Cc1cccc(C(=O)N[C@H](C(=O)Nc2ncc(C)s2)C(C)C)c1	8.5	2.4	103.6*	1.5	0.6	-1.3	18.9	363.7*
CCc1ccccc1NC(=S)N(CCOC)C(C)c1ccco1 (stereo not drawn)	2.0	1.4	-1.8	0.1	0.2	-1.6	nt	nt
C=C(C)CNC(=S)N/N=C\c1ccc2c(c1)OCO2	-1.2	-0.6	81.8*	0.7	-0.1	-0.6	64.2*	67.4*
SMILES	hgDAF12 agonist	DAX1 inh-1	AHR act	hcDAF-12 act	DAX1 inh-2	ssDAF-12 act	AHR act confirm	PXR act counter
CCCc1ccc(-c2cc(C(=O)Nc3ccc([N+](=O)[O-])cn3)c3ccccc3n2)cc1	3.9	0.0	7.8	2.5	0.5	-0.3	nt	nt
COc1ccc(/C=N\NC(=O)C2CCCC2)cc1Br	4.2	0.5	-1.2	0.9	2.6	-0.8	nt	nt
COCC(=O)Nc1c(C(=O)Nc2ccc3c(c2)OCO3)oc2ccccc12	5.9	3.0	134.4*	0.5	1.4	-0.8	100.0*	47.8*
COc1ccc(CNC(=O)c2noc3c2CCCC3)cc1	8.9	2.9	5.7	1.8	0.8	-0.7	nt	nt
COc1ccccc1-c1nnc(NC(=O)C(C)C)s1	3.4	0.4	84.3*	5.6	0.1	0.0	123.5*	16.2*
Cn1c(-c2ccc(Br)o2)nc2cc(Br)ccc21	1.5	4.5*	116.3*	0.9	0.6	-0.6	125.5*	20.5*
COCCn1c(SCC(=O)NC(C)c2ccc(F)cc2)nc2ccccc21 (stereo not drawn)	0.1	-1.8	5.4	-0.6	-0.1	-0.9	nt	nt
COc1ccc2c(c1)[nH]c1c(N3CCN(Cc4ccc5c(c4)OCO5)CC3)ncnc12	-4.9	-3.4	11.7	-4.0	-3.6	-2.4	nt	nt
CCc1ccc(S(=O)(=O)/N=C2\C=C(NS(=O)(=O)c3ccccc3)C(=O)c3ccccc32)cc1	0.3	-1.2	nt	4.1	-0.4	0.4	nt	nt
CC(=O)c1cccc(NC(=O)Cn2cnc(S(=O)(=O)N3CCC(C)CC3)c2)c1	nt	0.9	1.1	nt	nt	nt	nt	nt
O=C(NNC(=S)Nc1ccc(Br)cc1)c1cccnc1	-0.8	0.5	2.1	-0.1	0.7	-0.9	nt	nt
CCN(CC)c1ccc(/C=C2\NC(=O)NC2=O)cc1	-0.8	-0.6	87.8*	-0.9	-0.5	-1.2	56.5*	11.3*
COc1ccc(C(=O)COc2ccccc2C#N)cc1	7.7	3.9	90.0*	4.2	0.7	-0.5	66.9*	23.1*
COc1ccc(NC(=O)CCN2C(=O)C3CC=C(Cl)CC3C2=O)cc1 (stereo not drawn)	1.0	-0.2	-2.0	-2.4	0.9	-1.6	nt	nt
CN1Cc2nnn(CC3CCCCC3)c2-c2ccccc2S1(=O)=O	-2.8	nt	nt	-2.9	-0.2	-1.4	nt	nt
COC(=O)c1cc(S(=O)(=O)N(C)C2CCCCC2)c[nH]1	3.1	0.2	-0.5	-0.2	-0.1	-0.9	nt	nt
C/C(=N/Nc1nc(-c2ccc(Cl)cc2)cs1)c1cccs1	7.3	1.9	104.3*	2.3	-0.8	-0.5	132.4*	17.5*

Compound activity: PubChem BioAssay, The Scripps Research Institute Molecular Screening Center
